Assay outcomes deposited in PubChem by Sanford-Burnham Center for Chemical Genomics.
Most compounds without a hit are left out; they make up all but 2.1% or so of the library.
PABP1 MLLE inh: blocks PAM2 peptide binding to the PABP1 MLLE domain | P11940 | GST-MLLE / FITC-PAM2 fluorescence polarization | inhibition, % at 20 µM | 360,000 tested, 0.36% active | AID 588489; in the data active = inhibition above about 35%, passing the limit was not always enough;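 note: plate controls were DMSO wells with GST-MLLE for no effect and wells lacking GST-MLLE protein for full effect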
CendR NRP1 mod: modulators of CendR peptide binding to human neuropilin-1; O14786; FAM-RPARPAR peptide binding to NRP-1, fluorescence polarization; inhibition, % at 25 µM; 360,000 tested, 0.85% active; AID 602438;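 active = inhibition or corrected inhibition above about 18%, plus a signal ratio from 0.5 to 1.5, limit read from the data, passing the limit was not always enough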
PABP polyA inh: blocks human PABP binding to poly(A) RNA. inhibition, % at 35 µM. fluorescence polarization. P11940. AID 2014. 290,000 tested, 1% active;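 note: calls also rest on retests at 20 µM and on dose response follow-up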
eIF4H inh: inhibitors of RNA binding by human eIF4H. eIF4H fluorescence polarization binding assay. Q15056. 290,000 tested, 0.94% active. inhibition, % at 35 µM;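 note: calls also rest on retests at 20 µM and on dose response follow-up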
Starred values were filed as active, the others as inactive; ? = inconclusive; nt = no result given. Unless noted, the rule behind the calls is not given here.

SMILES | PABP1 MLLE inh | CendR NRP1 mod | PABP polyA inh | eIF4H inh
O=C(O)c1ccccc1SC1CC(=O)N(c2ccc3c(c2)OCO3)C1=O (stereo unspecified) | 37.6* | -4.4 | 1.0 | 33.1
COc1ccc(C=Nc2ccc3[nH]ncc3c2)c(O)c1 | -0.4 | -9.7 | 37.0* | 77.4*
Cc1ccc(-c2noc(C3CCCN(C(=O)c4ccccc4Br)C3)n2)o1 (stereo unspecified) | -2.5 | -10.4 | -5.8 | 69.0
Cc1csc(NC(=O)c2cc(-c3ccccc3)nc3ccccc23)n1 | 11.8 | 35.0* | 34.9 | -14.7
O=C(CSc1ncn(-c2ccccc2)n1)Nc1nc2ccccc2s1 | 31.1 | -1.2 | 1.3 | -8.6
CC(=O)C[C@H]1c2cc(C(F)(F)F)ccc2S(=O)(=O)N1C1CCCCC1 | 4.2 | 26.9* | nt | nt
Cc1ccc(C(=O)c2c(NC(=O)CSc3nnc(N)s3)sc3c2CCCC3)cc1 | 15.0 | 32.6* | -6.2 | 2.6
O=C(CNS(=O)(=O)c1ccc(Cl)c(C(F)(F)F)c1)NC1CCCCC1 | -4.7 | 4.3 | nt | nt
COc1cc(C)ccc1OCC(=O)OCC(=O)NCC1CCCCC1 | 6.3 | 1.3 | nt | nt
Cc1ccc(S(=O)(=O)NCCCN2CCCC2)cc1 | 7.3 | 5.6 | 10.5 | 3.4
CCCCCCCN1CCC(=O)N([C@H](CO)CC(C)C)CC1 | -1.6 | 27.4* | -12.4 | -4.5
CCCCCCCCN1C(=O)[C@H](CC(=O)NCCCN2CCCC2=O)C[C@@]2(C(=O)OC)CCCCC=C12 | nt | 29.2* | nt | nt
Cn1ncc2nnn(-c3ccccc3)c(=O)c21 | -8.2 | -1.9 | 8.2 | 3.2
CC(C)C[C@H]1COCCS(=O)(=O)N1Cc1ccccc1F | 1.7 | 25.3* | nt | nt
Cc1ccnc(NS(=O)(=O)c2ccc(NC(=O)c3ccc(Cl)cc3[N+](=O)[O-])cc2)n1 | -1.3 | -12.1 | -0.8 | 0.2
COc1ccc(/C=C/C(=O)NC(=S)NNC(=O)c2cccs2)cc1 | -28.9 | -12.9 | 64.1 | 5.9*
CN1C[C@@H]2[C@@H]3C(=O)N(Cc4ccccc4)C(=O)[C@@H]3[C@](C)(C1=O)N2C(=O)c1ccc(Cl)cc1 | -0.3 | 31.4* | nt | nt
Cc1ccc(NC(=O)NCc2ccccn2)c(C)c1 | 0.7 | -9.3 | -11.0 | 11.1
Cc1ccc(S(=O)(=O)NC(=O)C2(C)CCN2C(=O)CC2CCCC2)nc1 (stereo unspecified) | -4.6 | 2.6 | nt | nt
O=C(CSc1nnc(Cn2c(=O)sc3ccccc32)n1CCc1ccccc1)N1CCCC1 | -101.4 | 1.3 | -3.8 | -2.7
O=C(NNC(=O)c1ccccc1O)c1cc2ccccc2o1 | 6.5 | -7.6 | nt | nt
Cc1ccc(NC(=O)c2ccccc2[N+](=O)[O-])nc1 | -103.6 | 29.8* | -0.5 | -5.8
CCCc1cc(=O)n2nc(N3CCC(C(=O)Nc4cccc(C(C)=O)c4)CC3)sc2n1 | 6.5 | 7.3 | 6.7 | 0.1
O=C(COC(=O)C1CC(=O)N(Cc2ccccc2)C1)Nc1ccccc1F (stereo unspecified) | 0.4 | 25.8* | 3.3 | 0.4
Cc1occc1C(=O)NCc1ccco1 | -3.6 | -3.7 | 3.9* | 57.8*
SMILES | PABP1 MLLE inh | CendR NRP1 mod | PABP polyA inh | eIF4H inh
CCCCN1C(=O)C(=O)N(CC(=O)Nc2cc(S(=O)(=O)N(C)C)ccc2C)C1=O | -5.9 | -0.4 | nt | nt
CC1(C(=O)NS(=O)(=O)c2ccccc2Cl)CCN1C(=O)C1(c2ccccc2)CC1 (stereo unspecified) | -6.3 | -5.1 | nt | nt
Cc1ccc(/C=C2/SC(=O)NC2=S)o1 | 126.0 | 52.6* | -8.2 | ?
CC(=O)N1CCSc2ccc(S(=O)(=O)Nc3ccc(C)cc3)cc21 | -0.3 | 21.9* | 0.4 | -7.3
CCn1c(=O)c(C(=O)NCCNCCO)c(O)c2ccccc21 | -1.1 | 36.6* | 16.6 | 0.1
CCOC(=O)CSc1c(-c2ccc(Cl)cc2)[nH]c2ccccc12 | 4.7 | -1.3 | -0.1 | -0.4
CCC(CC)C(=O)N(C)c1c(C)nc2c(OCc3ccc(OC(F)F)cc3)cccn12 | 1.2 | -1.8 | nt | nt
COc1ccc(Cl)cc1NC(=O)c1cccc(-n2cnnn2)c1 | -9.1 | 22.4* | nt | nt
Cc1onc(-c2ccccc2Cl)c1C(=O)N1CCCCCC1 | -14.8 | -1.5 | 3.6 | 9.7
Cc1ccc(C)c(CN2CCC(n3nccc3NC(=O)CCCc3ccccc3)CC2)c1 | -10.5 | 1.6 | 4.5 | -5.3
CCCNC(=O)c1cc(C2CCCCN2C(=O)c2ccc(OC)cc2)on1 (stereo unspecified) | 11.5 | 3.2 | nt | nt
CC1=C/C(=C/N(C)c2ccccc2)C(=O)S1 | 39.2 | -6.4 | 66.6* | 51.8*
